About 230 (0.21%) of roughly 110,000 compounds showed an effect of 50% or more. The entries come from a sample that favours strong results as a whole.
molecular target: DPAP1 (Plasmodium falciparum, UniProt Q8IIJ9); test: primary screen, percent inhibition; read by cleavage of a fluorogenic dipeptide substrate; higher = more effect of the substance; set-up: species or system P. falciparum D10 trophozoite lysates; single well
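Note: 30 min substrate incubation versus DMSO and 10 µM JCP410 controls.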

DPAP1, sequence (Q8IIJ9 whole entry, looked up): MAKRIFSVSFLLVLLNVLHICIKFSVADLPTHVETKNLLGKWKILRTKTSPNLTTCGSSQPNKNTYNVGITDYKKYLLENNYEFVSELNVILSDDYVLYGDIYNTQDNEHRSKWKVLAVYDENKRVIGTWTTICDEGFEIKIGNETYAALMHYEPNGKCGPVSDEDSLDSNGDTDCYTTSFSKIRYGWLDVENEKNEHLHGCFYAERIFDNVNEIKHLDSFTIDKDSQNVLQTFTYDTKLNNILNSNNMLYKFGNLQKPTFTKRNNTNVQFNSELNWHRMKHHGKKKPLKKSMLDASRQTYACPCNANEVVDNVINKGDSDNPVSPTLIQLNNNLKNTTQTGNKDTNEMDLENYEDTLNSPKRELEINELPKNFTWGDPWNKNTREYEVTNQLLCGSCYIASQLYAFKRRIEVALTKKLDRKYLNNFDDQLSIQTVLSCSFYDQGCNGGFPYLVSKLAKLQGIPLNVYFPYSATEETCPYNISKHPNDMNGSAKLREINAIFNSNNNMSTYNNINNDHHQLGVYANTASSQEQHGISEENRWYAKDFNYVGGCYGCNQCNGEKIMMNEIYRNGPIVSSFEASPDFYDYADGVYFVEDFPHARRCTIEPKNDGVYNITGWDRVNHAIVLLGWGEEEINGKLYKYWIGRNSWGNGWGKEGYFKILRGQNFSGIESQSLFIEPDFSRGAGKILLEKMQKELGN

SMILES	% Inhibition @ 10 uM [%]
OCCN(Cc1ccccc1)CC1CC=CCC1 (stereo not shown)	1.38
CSC1=C(C#N)C2(CCCCC2)C(C#N)C(=O)N1 (stereo not shown)	-0.736
Cc1cc(C)c(C)c(C2C(C#N)=C(N)SC(N)=C2C#N)c1C	4.22
CCN(CC)C1=NC(C(F)(F)F)(C(F)(F)F)N=C(c2ccc(OC)cc2)O1	-3.53
CCc1nccn1C(=O)c1cnn2c(C(F)F)cc(-c3ccccc3)nc12	75.7
CCOC(=O)/C=C(\C)N1N=C2c3cc(OC)ccc3CCC2C1c1ccc(F)cc1 (stereo not shown)	6.33
CCCNS(=O)(=O)c1cc(-c2cc(C)no2)ccc1OC	-8.89
CC(C)C(NS(=O)(=O)c1cccs1)C(=O)NCc1ccccc1Cl (stereo not shown)	-4.07
CN(C1CCCCC1)S(=O)(=O)c1ccc(C(=O)Nc2nc(-c3ccccn3)cs2)cc1	-1.4
COc1ccc(/C=N/n2c(S)nnc2C(F)(F)F)cc1O	-3.04
Cc1ccc(C)c(-n2c(CNC(=O)c3cccc(F)c3)nnc2SCC(=O)Nc2nccs2)c1	73.7
CNC(=O)/C(C#N)=C/c1c(Oc2cc(C)ccc2C(C)C)nc2ccccn2c1=O	17
N#Cc1cnn(-c2cc(Oc3ccccc3)nc(-c3ccccc3)n2)c1N	-0.941
Cc1ccc(CNC(=O)c2nn(C)c3c2CSc2ccccc2-3)cc1	51.6
O=c1c2c3c(sc2[nH]c(=S)n1-c1ccccc1)CN(Cc1ccccc1)CC3	57.7
COc1cc(C2CC(=O)N3CN(C)CSC3=C2C#N)cc(OC)c1OC (stereo not shown)	3.77
CCOc1cc(CN2CCSCC2)ccc1O	96.4
N#Cc1c(-c2ccc3c(c2)OCO3)cc(-c2ccccc2)nc1S	11.7
COc1ccc(-c2cc(C(F)(F)F)nc(SCC(=O)N3CCOCC3)n2)cc1	-8.55
COc1ccc(C2CC(=O)N3CN(Cc4cccnc4)CSC3=C2C#N)cc1 (stereo not shown)	46.3
Cn1nc(C(=O)NCc2ccco2)c2c1-c1ccccc1SC2	30.8
COc1ccccc1CNC(=O)[C@H](CCSC)N1Cc2ccccc2C1=O	2.93

SMILES	% Inhibition @ 10 uM [%]
Sc1nnc2c(n1)[nH]c1ccccc12	38
c1cc(CNC2CCCCC2)ccn1	1.84
Cc1cc(C(F)(F)F)c(C#N)c(S)n1	82.2
O=C(CCN1C(=O)c2ccccc2C1=O)NCC1CCCO1 (stereo not shown)	-0.349
O=C1/C(=C/c2ccc(F)cc2)CCC1C1CCCC1 (stereo not shown)	23.4
O=S(=O)(c1ccccc1)N1CCN(c2ccccc2)CC1	5.09
CN(C)c1ccc(-c2c(C#N)c(N)nc(S)c2C#N)cc1	7.55
Cc1ccc(C2CC(=O)N3CN(Cc4cccnc4)CSC3=C2C#N)cc1 (stereo not shown)	43.8
CCc1ccc(CNC(=O)C(CC)n2nc(C)c3sc4ccccc4c3c2=O)cc1 (stereo not shown)	90.8
COc1ccc(Cl)cc1C(=O)Nc1ccc(Br)c(C)n1	70.4
Cc1onc(-c2ccccc2Cl)c1C(=O)NCc1ccc2c(c1)OCO2	-6.92
CCOC(=O)c1c(NC(=O)/C=C/C(=O)O)sc2c1CCN(Cc1ccccc1)C2	-1.92
CCOc1ccc(C(=O)CCN(C)C)cc1	-1.25
CCc1cc2c(cc3c(=O)n(CC(=O)NCCc4ccc(OC)c(OC)c4)nc(CC)n32)s1	3.29
Cc1cc(/C=C2/SC(=O)N(C(C)C)C2=O)c(C)n1-c1ccncc1	-0.68
CN1CCN(C(=O)c2ccc(Cn3c(SCc4ccccc4F)nc4ccncc43)cc2)CC1	-1.92
CCC1(C)CC(=O)c2c(ccc3oc(C(=O)NCc4ccco4)c(C)c23)O1 (stereo not shown)	-2.17
Cc1c(CC(C)C)nc(N)c(C#N)c1-c1ccccc1	99.3
Cc1ccc2oc(=O)c3cc(C(=O)Nc4cc(C)on4)sc3c2c1	-0.646
CCCCCn1c(Br)nc2c1c(=O)[nH]c(=O)n2C	4.41
CCOC(=O)N1CCN(C(=O)CSc2nnc(Cc3cccn3C)n2-c2ccc(OC)cc2)CC1	-5.76
CCOC(=O)C1=C(CN2CCN(C)CC2)NC(=O)NC1c1cccc(OC)c1OC (stereo not shown)	3.75

SMILES	% Inhibition @ 10 uM [%]
CCc1ccc(CNC(=O)NCc2noc3ccc(C)cc23)cc1	2.19
CCc1ccc(C2C3=C(O)CCCC3=NC(C)=C2C(=O)Nc2ccc(F)cc2)cc1 (stereo not shown)	4.11
COc1ccc(C(=O)N2CCN(C(=O)c3ccc(OC)cc3)CC2)cc1	-1.61
O=C(Nc1ccc(Br)cn1)c1cc2n(n1)C(C(F)(F)F)CC(c1ccccc1)N2 (stereo not shown)	50.4
Cc1cc2c(c(S)n1)C(=O)O/C2=C\c1c[nH]nc1-c1ccc(F)cc1	26
O=C(CCNS(=O)(=O)c1ccc2nc(O)ccc2c1)NC1CCCc2ccccc21 (stereo not shown)	-2.26
N#Cc1ccc(-c2cccnc2)nc1SCC(=O)O	-2.45
CC(C)CCN1CSC2=C(C#N)C(c3ccc(Cl)cc3)CC(=O)N2C1 (stereo not shown)	54.6
CCOc1cc(C2c3c(oc4ccccc4c3=O)C(=O)N2c2nc(C)c(C(C)=O)s2)ccc1O (stereo not shown)	-0.828
CCOc1cc(C2c3c(oc4ccccc4c3=O)C(=O)N2c2nc(C)c(C(=O)OC)s2)ccc1O (stereo not shown)	69.6
CC(C)CC(NC(=O)N1CCC(N2CCCCC2)CC1)C(=O)NCC#N (stereo not shown)	-0.972
CCOC(=O)N1CCC(NC(=O)Cc2cn(C)c3ccccc23)CC1	-2.41
CC(Oc1ccc(F)cc1)C(=O)Nc1sc2c(c1C(N)=O)CCC2 (stereo not shown)	2.44
COc1cc(-c2nnc3sc(/C=C/c4ccccc4)nn23)cc(OC)c1OC	59.6
CCOc1ccc(C2CC(=O)N3CN(CCO)CSC3=C2C#N)cc1 (stereo not shown)	61.2
c1ccc(-c2csc(NCc3ccco3)n2)cc1	-0.178
CC1(C)CC(=O)C2=C(C1)N(c1nc[nH]n1)C(N)=C(C#N)C2c1cccc(Cl)c1 (stereo not shown)	5.48
COc1ccc2nc3sc(C(=O)NCCCN4CC(C)CC(C)C4)cc3cc2c1 (stereo not shown)	-2.44
Cc1ccc(CNC(=O)c2cc3c(s2)-c2ccccc2S(=O)(=O)C3)cc1	-0.72
Cc1cc(Oc2nc3ccccn3c(=O)c2/C=C(\C#N)c2nc3ccccc3[nH]2)ccc1Cl	92.2
CCN1C(=O)C(=CNc2ccc3c(c2)-c2ccccc2C3)C(=O)N(CC)C1=O	-0.996
Cc1cc2nnc(SCC(=O)O)n2c2ccccc12	-2.19

SMILES	% Inhibition @ 10 uM [%]
O=C1C2C=COC2C2c3ccccc3CCC2N1Cc1ccccc1 (stereo not shown)	0.727
CC(C)CCNC(=O)c1nnc(-c2ccccc2)o1	-3.34
CCC1CCC(NCc2ccncc2)CC1 (stereo not shown)	-3.42
CCCCOc1ccc(C2=NC(=O)/C(=C/c3cccc(OC)c3OC)O2)cc1	2.1
CCOc1cc(CN2CCN(C)CC2)ccc1O	2.33
O=C(c1sc(N2CCOCC2)nc1-c1ccccc1)c1c[nH]c2ccccc12	72.2
CCCCn1c2ccccc2c2nnc(S)nc21	36.5
CSc1nc(C)cc(C(F)(F)F)c1C#N	4.97
Cc1ccc2nc(O)c3cc(C(=O)NCCc4ccsc4)sc3c2c1	1.72
O=C(CSc1nc2ccccc2o1)N1CCN(c2nnc(-c3ccccc3)c3ccccc23)CC1	2.46
COc1ccc2nc(C)n3c4ccccc4c(NC(C)=O)c3c2c1	2.4
COc1ccc2nc3sc(C(=O)NCCCN4CCc5ccccc5C4)cc3cc2c1	64.7
OC(COc1cccc2ccccc12)CN1CCN(CC(O)COc2cccc3ccccc23)CC1 (stereo not shown)	51.4
Cc1ccc2c(c1Br)C1(C(=O)N2)C(C#N)=C(N)Oc2cc(N)ccc21 (stereo not shown)	5.35
Cc1nc2ccccc2c2oc(C(=O)NCc3ccc(F)cc3)cc12	1.62
CCOc1ccc(C2CC(=O)N3C(=C2C#N)SCC3(O)c2ccc(OCC)cc2)cc1 (stereo not shown)	-0.0235
Cc1cccc(Oc2nc3c(C)cccn3c(=O)c2/C=C(\C#N)C(=O)NCC2CCCO2)c1 (stereo not shown)	-9.06
CCc1ccc2ncc(S(=O)(=O)c3ccccc3)c(N3CCCC3)c2c1	-3.69
Cn1nc(C(=O)NCc2ccc3c(c2)OCO3)c2c1-c1ccccc1S(=O)(=O)C2	-3.8
O=C1c2cccnc2C(=O)N1Cc1ccc(S(=O)(=O)NCCc2ccc(Cl)cc2)s1	-3.66
Cc1cc(C)nc(SC(=O)c2ccc(Cl)cc2Cl)n1	-5.13
Cc1ccc(Oc2cc(-n3nc(C)c(C(N)=O)c3N)ncn2)cc1	-0.795

SMILES	% Inhibition @ 10 uM [%]
COc1ccc(C2=NN(CCc3ccccn3)C(=O)C2)cc1	-4.06
O=C(CC1SC(=O)N(Cc2cccc3ccccc23)C1=O)Nc1nccs1 (stereo not shown)	-2.82
Cc1ccc(NC(=O)C(Cc2ccc([N+](=O)[O-])cc2)N2C(=O)c3ccccc3C2=O)cc1[N+](=O)[O-] (stereo not shown)	-2.47
COc1ccc(S(=O)(=O)N2CCSC2c2ccc(C)cc2)cc1 (stereo not shown)	-3.45
O=C1/C(=C\c2ccccn2)CN(Cc2ccccc2)C/C1=C\c1ccccn1	55.7
Cc1cc(S(=O)(=O)N2CCC(n3c(O)nc4ccccc43)CC2)ccc1-n1cnnn1	-0.671
CC(C)CCNC(=O)c1noc2c1COc1ccccc1-2	88.5
N#Cc1c(-c2ccccc2)cc(C(F)F)nc1S	76.3
CCc1c(C)sc(NC(=O)Cc2ccc(OC)c(OC)c2)c1C(N)=O	16.2
Cc1nnc(NC(=O)CSc2nnc(CNC(=O)COc3ccc(Cl)cc3)o2)s1	-5.27
CCCC(=O)NCCc1nc2ccccc2n1CC(C)C	0.121
NC(=O)c1c(NC(=O)COc2ccc(Cl)cc2)sc2c1CCCCC2	65.1
O=C1/C(=C/c2ccc3nccnc3c2)CC/C1=C\c1ccc2nccnc2c1	-0.503
COc1ccc(-n2cc(-c3ccc(C)cc3)nc2SCC(=O)NCC2CCCO2)cc1 (stereo not shown)	4.33
Cc1cc(C)n(CC(O)Cn2c3ccccc3c3ccccc32)n1 (stereo not shown)	-10.2
Cc1nc2ccc(S(=O)(=O)NC(C(=O)NCCc3ccccc3)C(C)C)cc2s1 (stereo not shown)	-0.0115
O=C(O)c1ccccc1NC(=O)C12CC3CC(CC(C3)C1)C2	-5.44
Cc1nn(C)c(C)c1/C=C(/C(=O)C(C)C)n1cncn1	0.00706

— paper PMC6919601, “Identification of Plasmodium dipeptidyl aminopeptidase allosteric inhibitors by high throughput screening” (PLoS ONE, 2019)
